PubChem BioAssay (NCATS)
Results filed as inconclusive are left out. Active and inactive are the calls of the source. The call rests on the fitted dose curve; in most records, active means well fitted curve in the direction sought with a large enough effect; inconclusive means small, poorly fitted or top-dose-only effect, or another doubt; inactive means no such curve, though single readings can be large; an effect the other way counts as inactive or inconclusive. Where a SMILES comes first, the peptide text is derived from it. [ ]: non-standard residue; d: D form. ξ: configuration not given here. ξTyr(βOH) = NC(C(=O)O)C(O)c1ccc(O)cc1

Columns and labels:
[1] = biological target: Calcium and integrin-binding protein 1 (Homo sapiens) (UniProt Q99828); experiment: Primary qHTS for Identification of Calcium Integrin Binding Protein 1 (CIB1) Competitor (AID 1508620); conditions: CIB1-GST / FITC-alphaIIb peptide fluorescence polarization; series mostly up to 57.7 µM;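 further: GST tagged CIB1 binding a fluorescein labelled alphaIIb integrin peptide tracer; top concentration of the series differs between compounds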
Outline: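 Fluorescence polarization competition: GST-tagged CIB1 (1 uM final) preincubated with compound 15 min at room temperature, then FITC-labelled alphaIIb peptide (100 nM final) added. After 15 min at room temperature, polarization read at Ex 480/Em 540.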

[2] = Primary qHTS for inhibitors of nuclear receptor binding SET domain protein 2 (NSD2) in an isogenic RCH-ACV NSD2 p.E1099K mutant (9B) (AID 1645876); conditions: RCH-ACV NSD2 E1099K (9B) viability, CellTiter-Glo, 72 h; series mostly up to 44.9 µM; further: nearly all actives have a fitted effect of over 70% in size
[3] = Primary qHTS for inhibitors of nuclear receptor binding SET domain protein 2 (NSD2) in an RCH-ACV wild type WT cells (2C) (AID 1645877); conditions: RCH-ACV (leukaemia line) NSD2 WT (2C) viability, CellTiter-Glo, 72 h; series mostly up to 44.9 µM; further: nearly all actives have a fitted effect of over 70% in size
On the % scale 0 is the no-effect control and ±100 the full control effect.

Chain of Calcium and integrin-binding protein 1 (Homo sapiens) (Q99828 whole entry, looked up): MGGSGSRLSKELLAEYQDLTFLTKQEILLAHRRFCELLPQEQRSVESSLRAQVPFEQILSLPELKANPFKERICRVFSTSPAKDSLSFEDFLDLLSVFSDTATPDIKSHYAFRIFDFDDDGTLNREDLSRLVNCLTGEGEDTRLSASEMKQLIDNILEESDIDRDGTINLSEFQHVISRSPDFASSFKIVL

CC(=O)OC1CC(=O)C2(C)C3CC4=C(OC(C)CC4=O)OC3(C)CCC2C1(C)C (configuration not stated)
inactive: Potency [1] | Potency [2] | Potency [3]

CC1=C(CO)C2(C)CCCC(C)(C)C2C(O)C1O (configuration not stated)
inactive: Potency [1] | Potency [2] | Potency [3]

CCC12CCCN3CCc4c(n(c5ccccc45)C(O)C1)C32 (configuration not stated)
inactive: Potency [1] | Potency [2] | Potency [3]

Cn1nccc1-c1ccccc1Oc1ccc(S(=O)(=O)Nc2nccs2)cc1C#N
inactive: Potency [1] | Potency [2] | Potency [3]

CC(=O)OCC1=CCC2C(C)(C)CCCC2(C)C12CCC(C)(CC(=O)O)O2 (configuration not stated)
inactive: Potency [1] | Potency [2] | Potency [3]

CC1=CC2=C(C)C(=O)C(C)(O)C(O)C2CO1 (configuration not stated)
inactive: Potency [1] | Potency [2] | Potency [3]

CC(=O)/C=C/C1(O)C(C)CC(O[C@@H]2O[C@H](CO)[C@@H](O)[C@H](O)[C@H]2O)CC1(C)C (some centres not stated)
inactive: Potency [1] | Potency [2] | Potency [3]

COC(O)(CC(C)C)C1Oc2cc(C)[nH]c(=O)c2O1 (configuration not stated)
inactive: Potency [1] | Potency [2] | Potency [3]

CC1(C)CCC2(C(=O)O)CCC3(C)C(=CCC4C5(C)CCC(O)C(C)(CO)C5C(O)CC43C)C2C1 (configuration not stated)
inactive: Potency [1] | Potency [2] | Potency [3]

CC1=C2C3OC(=O)C(C)C3(O)CCC2(C)CCC1 (configuration not stated)
inactive: Potency [1] | Potency [2] | Potency [3]

C[C@]1(OC(=O)/C=C/c2ccccc2)C[C@@H](O)[C@]2(O)C=CO[C@@H](O[C@@H]3O[C@H](CO)[C@@H](O)[C@H](O)[C@H]3O)[C@@H]21
inactive: Potency [1] | Potency [2] | Potency [3]

OC[C@H]1O[C@@H](OCCc2ccccc2)[C@H](O[C@@H]2OC[C@@H](O)[C@H](O)[C@H]2O)[C@@H](O)[C@@H]1O
inactive: Potency [1] | Potency [2] | Potency [3]

O=C(O[C@@H]1O[C@H](CO)[C@@H](O)[C@H](O)[C@H]1O)c1ccccc1
inactive: Potency [1] | Potency [2] | Potency [3]

COC(=O)C1=COC(OC2OC(CO)C(O)C(O)C2O)C2C(C)C(OC(C)=O)C(OC(=O)c3ccccc3)C12 (configuration not stated)
inactive: Potency [1] | Potency [2] | Potency [3]

CC1CC=C2C1CC1(O)C(=O)CC2(C)C1(C)CO (configuration not stated)
inactive: Potency [1] | Potency [2] | Potency [3]

C[C@@H]1O[C@@H](O[C@H]2[C@H](O)[C@@H](O[C@@H]3O[C@H](CO)[C@H](O)[C@H](O)[C@H]3O)[C@H](O[C@H]3CC[C@@]4(C)C(CC[C@]5(C)C4CC=C4[C@@H]6CC(C)(C)CC[C@]6(C(=O)O[C@@H]6O[C@H](CO)[C@@H](O)[C@H](O)[C@H]6O)CC[C@]45C)C3(C)C)O[C@@H]2C(=O)O)[C@H](O)[C@H](O)[C@H]1O (some centres not stated)
inactive: Potency [1] | activity change, negative = viability loss [2] 0.405% [at 9.23 µM] | outcome [3] inactive [at 9.23 µM]

COc1cc(O)cc2c1C(=O)OC(C)C2 (configuration not stated)
inactive: Potency [1] | Potency [2] | Potency [3]

CC1=C[C@@H]2[C@H]3[C@@H]4O[C@@](C)(CC[C@H]4O)[C@H]3CC(=O)[C@]23C(=O)N[C@@H](CC(C)C)[C@@H]3[C@@H]1C
inactive: Potency [1] | Potency [2] | Potency [3]

COC(=O)C1=COC(OC2OC(CO)C(O)C(O)C2O)C2C(COC(=O)/C=C/c3ccc(O)c(O)c3)C(O)C(O)C12 (configuration not stated)
inactive: Potency [1] | Potency [2] | Potency [3]

CC(C)C1NC(=O)CNC(=O)C2CCCN2C(=O)C(Cc2c[nH]c3ccccc23)NC(=O)CNC(=O)C(C(O)c2ccc(O)cc2)NC(=O)CNC1=O (configuration not stated) (cyclo(G[ξTyr(βOH)]GWPGV); configuration not given here)
inactive: Potency [1] | Potency [2] | Potency [3]

CC(C)CC[C@@H](O)[C@](C)(O)[C@H]1CC[C@@]2(O)C3=CC(=O)[C@@H]4C[C@@H](O)[C@@H](O)C[C@]4(C)[C@H]3CC[C@]12C
inactive: Potency [1] | Potency [2] | Potency [3]

C=C[C@@](C)(CCC=C(C)C)O[C@@H]1O[C@H](CO[C@@H]2OC[C@H](O)[C@H](O)[C@H]2O)[C@@H](O)[C@H](O)[C@H]1O
inactive: Potency [1] | Potency [2] | Potency [3]

CC1CCC2C(C)(C)C(O)C(O)CC2(C)C12Cc1c(O)cc(CO)c(C=O)c1O2 (configuration not stated)
inactive: Potency [1] | Potency [2] | Potency [3]

CC(=O)/C=C/C1(O)C(C)(C)CC(O)CC1(C)O (configuration not stated)
inactive: Potency [1] | Potency [2] | Potency [3]

CC(C)CC(=O)O[C@@H]1O[C@H](CO)[C@@H](O[C@H]2O[C@H](C)[C@@H](N[C@H]3C=C(CO)[C@@H](O[C@H]4O[C@H](CO)[C@@H](O[C@H]5O[C@H](CO)[C@@H](O[C@H]6O[C@H](CO)[C@@H](O)[C@H](O)[C@H]6O)[C@H](O)[C@H]5O)[C@H](O)[C@H]4O)[C@H](O)[C@H]3O)[C@H](O)[C@H]2O)[C@H](O)[C@H]1O
inactive: Potency [1] | activity change, negative = viability loss [2] 3.07% [at 9.23 µM] | outcome [3] inactive [at 9.23 µM]

O=C(/C=C/c1ccc(O)c(O)c1)O[C@@H]1[C@@H](O)[C@H](OC2CCCCC2O)O[C@H](CO)[C@H]1O (some centres not stated)
inactive: Potency [1] | Potency [2] | Potency [3]

COC(=O)C(CC1(O)c2ccccc2N2C(=O)C(CC(C)C)NC21)n1cnc2ccccc2c1=O (configuration not stated)
inactive: Potency [1] | Potency [2] | Potency [3]

OCC1OC(Oc2cc(O)cc(/C=C/c3ccc(OC4OC(CO)C(O)C(O)C4O)cc3O)c2)C(O)C(O)C1O (configuration not stated)
inactive: Potency [1] | Potency [2] | Potency [3]

COc1c2ccoc2nc2c(OC)c(O[C@@H]3O[C@@H](C)[C@H](O)[C@@H](O[C@@H]4O[C@H](CO)[C@@H](O)[C@H](O)[C@H]4O)[C@H]3OC(C)=O)ccc12
inactive: Potency [1] | Potency [2] | Potency [3]

NC(=O)[C@H](Cc1ccccc1)NC(=O)[C@H](CCCN=C(N)N)NC(=O)C12CC3CC(CC(C3)C1)C2
inactive: Potency [1] | activity change, negative = viability loss [2] -0.15% [at 9.23 µM] | activity change, negative = cell killing [3] 0.0232% [at 9.23 µM]

O=C(O[C@H]1[C@H](Oc2ccc(O)cc2CO)O[C@H](CO)[C@@H](O)[C@@H]1O)c1ccccc1
inactive: Potency [1] | Potency [2] | Potency [3]

CC(O)/C=C/C1(O)C(C)C(O)C(O[C@@H]2O[C@H](CO)[C@@H](O)[C@H](O)[C@H]2O)CC1(C)C (some centres not stated)
inactive: Potency [1] | Potency [2] | Potency [3]

CC[C@H](C)[C@H](NC(=O)[C@H](Cc1ccc(O)cc1)NC(=O)[C@@H](N)C(C)C)C(=O)N[C@@H](Cc1cnc[nH]1)C(=O)N1CCC[C@H]1C(=O)N[C@@H](Cc1ccccc1)C(=O)O
inactive: activity change, negative = inhibition [1] 2.56% [at 12.4 µM] | outcome [2] inactive [at 4.96 µM] | activity change, negative = cell killing [3] 2.6% [at 4.96 µM]

O=C(/C=C/N1C[C@@H]2C[C@@H]1CN2c1ccccn1)c1ccccc1O
inactive: Potency [1] | Potency [2] | Potency [3]

C[C@@H]1O[C@@H](O[C@H]2[C@H](O[C@H]3[C@H](O[C@H]4CC[C@@]5(C)C(CC[C@]6(C)C5CC=C5[C@@H]7CC(C)(C)C[C@@H](O)[C@]7(C)CC[C@]56C)C4(C)C)O[C@H](C(=O)O)[C@@H](O)[C@@H]3O)O[C@H](C(=O)O)[C@H](O)[C@@H]2O)[C@H](O)[C@H](O)[C@H]1O (some centres not stated)
inactive: Potency [1] | outcome [2] inactive [at 9.23 µM] | outcome [3] inactive [at 9.23 µM]

CC1(C)C(=O)CCC2(C)C1C(O)C=C1COC(=O)C12O (configuration not stated)
inactive: Potency [1] | Potency [2] | Potency [3]

COc1cc([C@@H](O[C@@H]2O[C@H](CO)[C@@H](O)[C@H](O)[C@H]2O)[C@@H]2CO[C@H](c3ccc(O)c(OC)c3)[C@H]2CO)ccc1O
inactive: Potency [1] | Potency [2] | Potency [3]

CC1=C2C(=O)C=C(CO)C2[C@H]2OC(=O)[C@H](C)[C@@H]2[C@@H](OC(=O)Cc2ccc(O)cc2)C1 (some centres not stated)
inactive: Potency [1] | Potency [2] | Potency [3]

C/C(CO)=C1/CCC23COC(C2)C(O)(C(=O)O)CCC13 (configuration not stated)
inactive: Potency [1] | Potency [2] | Potency [3]

CC(C)C1CCC(CO)=CC1/C=C(\CO)C(=O)OCC1(O)CCC(C(C)C)C2C=C(C(=O)O)COC(=O)C21 (configuration not stated)
inactive: Potency [1] | Potency [2] | Potency [3]

CC1(C)CC[C@]2(C(=O)O[C@@H]3O[C@H](CO)[C@@H](O)[C@H](O)[C@H]3O)CC[C@]3(C)C(=CCC4[C@@]5(C)CC[C@H](O[C@H]6O[C@H](CO)[C@@H](O)[C@H](O[C@@H]7O[C@H](CO)[C@@H](O)[C@H](O)[C@H]7O)[C@H]6O)C(C)(C)C5CC[C@]43C)[C@@H]2C1 (some centres not stated)
inactive: Potency [1] | activity change, negative = viability loss [2] 3.49% [at 9.23 µM] | activity change, negative = cell killing [3] 2.79% [at 9.23 µM]

CC(NC(=O)CC(=O)O)C(=O)Nc1ccccc1C(N)=O (configuration not stated)
inactive: Potency [1] | Potency [2] | Potency [3]

C/C=C/C=C/C(O)=C1/C(=O)[C@]2(C)C(=O)[C@@](C)(O)[C@H]1[C@H]([C@@]1(C)OC(=O)C(C)=C1O)[C@H]2C(=O)CC/C=C/C
inactive: Potency [1] | Potency [2] | Potency [3]

CC[C@H]1OC(=O)[C@H](C)[C@@H](O[C@H]2C[C@@](C)(OC)[C@@H](O)[C@H](C)O2)C(C)[C@@H](O[C@@H]2O[C@H](C)C[C@H](N(C)C)[C@H]2O)[C@](C)(O)C[C@@H](C)CN(C)[C@H](C)[C@@H](O)[C@]1(C)O (some centres not stated)
inactive: Potency [1] | Potency [2] | Potency [3]

CC(C)CC(=O)OC[C@@]1(O)C[C@@]23CC[C@H]4[C@@](C)(CCC[C@@]4(C)C(=O)O)[C@@H]2CC[C@@H]1C3
inactive: Potency [1] | Potency [2] | Potency [3]

O=C(/C=C/c1ccccc1)O[C@@H]1[C@@H](CO)O[C@@](CO)(O[C@H]2O[C@H](CO)[C@@H](O)[C@H](O)[C@H]2O)[C@H]1O
inactive: Potency [1] | Potency [2] | Potency [3]

COC1OC(O)C2(CCC3(O2)C(C)CC2OC(=O)C4(C)CCCC3(C)C24)C1O (configuration not stated)
inactive: Potency [1] | Potency [2] | Potency [3]

COC(=O)C(Cc1ccccc1)NC(=O)c1ccccc1 (configuration not stated)
inactive: Potency [1] | Potency [2] | Potency [3]

COC(=O)C1=CO[C@@H](O[C@@H]2O[C@H](CO)[C@@H](O)[C@H](O)[C@H]2O)[C@@H]2[C@@H](C)[C@@H](OC(=O)/C=C/c3ccccc3)[C@@H](O)[C@H]12
inactive: Potency [1] | Potency [2] | Potency [3]
